Source: PubChem
Compounds with a hit are over-represented: about 1.9% of the library has one in this group of screens.
14-3-3 Bad inh: disrupts binding of bovine 14-3-3 zeta to phospho-Bad peptide; P63103; TR-FRET 14-3-3zeta/Dy647-pBad peptide displacement, 1 h; inhibition, % at 21.7 µM; 220,000 tested, 0.71% active; AID 781;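 active means inhibition above about 70%, limit read from the data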;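 further: 0% = full 14-3-3 plus peptide FRET controls and 100% = background without 14-3-3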
eIF4H inh: inhibitors of RNA binding by human eIF4H. AID 2012. eIF4H fluorescence polarization binding assay. 290,000 tested, 0.94% active. inhibition, % at 35 µM. Q15056;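 further: calls also rest on retests at 20 µM and on dose response follow-up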
PABP FP inh: blocks human PABP binding to poly(A) RNA; P11940; fluorescence polarization; calls only at 35 µM; 290,000 tested, 1% active;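 further: calls also rest on retests at 20 µM and on dose response follow-up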
eIF4E 4G PPI: eIF4E/eIF4G interaction inhibition in translation initiation; inhibition, % at 21.7 µM; TR-FRET eIF4E-eIF4GI(517-606) binding, 2 h; 220,000 tested, 0.37% active;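 active means inhibition above about 30%, limit read from the data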;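 further: 0% = full FRET control wells and 100% = background wells lacking eIF4GI fragment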
PABP1 MLLE inh: blocks PAM2 peptide binding to the PABP1 MLLE domain; P11940; GST-MLLE / FITC-PAM2 fluorescence polarization; inhibition, % at 20 µM; 360,000 tested, 0.36% active; AID 588489; in the data active means inhibition above about 35%, passing the limit was not always enough;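 further: plate controls were DMSO wells with GST-MLLE for no effect and wells lacking GST-MLLE protein for full effect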
An asterisk follows results filed as active; i = inactive; ? = inconclusive; . = no result shown; + = active, no number; [ ] = remark or other dose. Unless noted, how the calls were made is not given here.

SMILES	14-3-3 Bad inh	eIF4H inh	PABP FP inh	eIF4E 4G PPI	PABP1 MLLE inh
CN(C)c1ccc(C=C(C#N)C(=O)c2ccccc2)cc1Br	.	.	.	.	-83
COc1ccccc1C(=O)NC(CCSC)C(=O)OCC(=O)c1ccc[nH]1 (centres undefined)	-4	60*	+	-2	5
Cc1ccc(S(=O)(=O)CCC(=O)NCc2ccccc2Cl)cc1	-21	-3	i	60*	-4
COc1cc(CO)c(Br)cc1OCC(=O)Nc1ccccc1C	-12	80	i	0	3
Nc1c(C(=O)C2CC2)sc2nc(-c3cccs3)cc(C(F)(F)F)c12	-1	94*	i	1	i
C=C(C)C(=O)Nc1cccc(C2=NOC3(C2)C[C@@H](C(N)=O)N(C(=O)/C=C/CC)C3)c1 (some centres undefined)	34	84*	+	5	2
O=C1C2C3C=CC(CC3)C2C(=O)N1c1ccc(F)cc1 (centres undefined)	.	4	i	.	-14
CCOc1ccccc1N(CC(=O)NCCSc1ccccc1)S(C)(=O)=O	-8	-3	i	-1	9
COCCC(=O)N1CCC(Oc2ccc(C(=O)NCCn3cccn3)cc2)CC1	.	-11	i	.	-5
Cc1csc(NC(=O)c2ccc(C(=O)Nc3nc(C)cs3)cc2)n1	-4	?	+	4	.
Cc1ccc2c(c1)c1c3n2CCN=C3CCC1	0	59*	+	1	-14
CC(O)CNCCNCc1c(OCc2ccccc2)ccc2ccccc12 (centres undefined)	77*	-11	i	8	0
N#C/C(=C(/O)CSc1ncn[nH]1)c1nc2ccccc2[nH]1	-16	64	+	9	-14
COc1ccc(Cc2c(C(C)(C)C)nc3c(C)cc(Br)cn23)c(C)c1	.	.	.	.	47*
CCn1c2ccccc2c2n[nH]c(=S)nc21	.	-7	i	.	33
C[C@H]1CCC[C@@]2(O[C@H](CCO)C[C@H](O)[C@H]2O)O1	.	.	.	.	-7
O=C(/C=C/c1ccc2ccccc2n1)c1cc(Cl)ccc1O	3	67	+	3	-62
Nc1ccc(S(=O)(=O)Nc2nc3ccccc3o2)cc1	.	55*	+	.	11
CCC(c1nnnn1Cc1ccco1)N1CCC(C(N)=O)CC1 (centres undefined)	57	15	i	8	10
CCOC(=O)C1=C(C)Nc2ccc(C)cc2S1	9	4	i	-2	50*
COC(=O)c1cccc(NC(=S)Nc2ccccc2Cl)c1	1	-1	i	-3	21
CCOC(=O)/C=C(\C)Sc1cc(O)c2ccccc2c1O	0	16	i	5	62*
CC(Sc1ccc2c(c1)OCCO2)C(=O)Nc1ncc(Cl)cc1Cl (centres undefined)	-2	3	i	3	43*
CSC1=NCCN1S(=O)(=O)c1ccccc1	-2	11	i	-3	-18
Cc1ccc(S(=O)(=O)NCc2ccc3c(c2)cc(C)n3C)cc1	4	58*	+	-6	35
SMILES	14-3-3 Bad inh	eIF4H inh	PABP FP inh	eIF4E 4G PPI	PABP1 MLLE inh
CC(C)(O)c1nnn(-c2ccccc2)c1C(F)(F)F	2	0	i	-1	5
CCOC(=O)C1=C(C)N=c2s/c(=C/c3ccc(OCC(=O)O)cc3)c(=O)n2C1c1ccc(SC)cc1 (centres undefined)	.	63*	+	.	-129
COc1ccc(C2c3cc(OC)c(OC)cc3CC3C(=O)OCC32)cc1OC (centres undefined)	.	.	.	.	11
Nc1nc(N2CCN(c3ccccc3)CC2)n[nH]1	72*	4	i	1	-15
CCCCn1c(SCC(=O)OCC)nc2c1c(=O)[nH]c(=O)n2C	6	3	i	2	18
Cc1cccc(N=C2NC(=O)/C(=C/C=C/c3ccco3)S2)c1C	4	85	+	10	-18
CN(C)CCOc1ccccc1-c1ccccc1	72*	-7	i	-12	8
Cn1nnc(NC(=S)NC(=O)c2cccc3c(Cl)cccc23)n1	.	0	i	.	22
Cc1cccc(C)c1NC(=O)COC(=O)c1cc[n+]([O-])cc1	.	.	.	.	2
COc1cc(CC(=O)Nc2ccc3c(c2)CCC3)cc(OC)c1OC	-8	-1	i	60*[fluorescence artefact?]	-39
O=C(CSc1nnc(-c2ccco2)o1)c1ccc[nH]1	-2	83*	i	13	-2
CCOCCCNC(=S)Nc1ccc2nc(N3CCOCC3)cc(C)c2c1	.	1	i	.	-33
CCC1(CC)NC(=O)N(CC(=O)Nc2sc3c(c2C(N)=O)CCC3)C1=O	0	79*	+	4	-25
O=C1N=c2ccccc2=C1c1c(O)n(-c2cccc(F)c2)[nH]c1=O	34	11	i	16	38*
COc1ccc(CN=Cc2[nH]c3ccc(Br)c(Cl)c3c2O)cc1	.	20	i	.	9
COc1ccc(OCC(=O)Nc2ccc(N3CCCCC3)cc2)cc1	-11	-3	i	2	-15
COc1ccc(NC(=S)N(Cc2ccc(C(=O)O)cc2)Cc2ccc(OC)c(OC)c2)cc1	-23	91*	+	1	-10
Cc1ccc(-c2nc3cccnc3s2)cc1NC(=O)c1ccco1	.	.	.	.	-8
CC(=O)Nc1ccc(NC(=O)c2ccc(-c3ccc([N+](=O)[O-])cc3)o2)cc1	.	53*	i	.	1
CCOC(=O)CSc1nc(C2CC2)nc2ccccc12	3	-4	i	1	36*
CC(=O)Nc1cccc(-c2nc3ccccc3s2)c1	5	-6	i	3	-10
O=C(COc1ccc(-n2cnnn2)cc1)Nc1cccc(Cl)c1Cl	.	65*	i	.	-8
O=C(Nc1cccc(Cl)c1)C1CCCN(S(=O)(=O)c2ccc(F)cc2)C1 (centres undefined)	-3	-7	i	9	-11
Cc1ccc(Cn2c(=N)c(C(=O)NCc3ccco3)cc3c(=O)n4ccccc4nc32)cc1	-6	75*	+	1	-31
COc1cccc2c1C(=O)CC1C2CCC2CC(=O)CCC21C (centres undefined)	.	.	.	.	-2
CCN(CCNCC(O)COCc1ccc(Cl)cc1)c1cccc(C)c1 (centres undefined)	25	14*	i	-5	1
C=CCNCc1cccn1-c1sc2c(c1C#N)CCCC2	71*	-5	i	-2	-23
